Compounds with a hit are over-represented: about 21% of the library has one in this group of screens.
Sm TGR block – inhibitors of Schistosoma mansoni thioredoxin glutathione reductase; Q962Y6; purified TGR, DTNB reduction, TNB absorbance 405 nm; Potency, µM (series often up to 114 µM), for inactives: top-dose activity change, negative = inhibition, hits mostly inhibitors; 360,000 tested, 3% active; note: potency is the fitted concentration of half-maximal effect; % is set by controls: 0 for no effect and ±100 for the full control effect; nearly all actives have a fitted effect of over 60% in size
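Kinetic colorimetric format: TGR-catalysed, NADPH-driven DTNB reduction monitored via TNB absorbance. Enzyme dispensed at 20 nM; compound exposure 15 min at room temperature before reaction start.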
Cycloheximide cs – counter-screen hit for Shiga toxin inhibitors, cycloheximide; cell reporter, cycloheximide protein synthesis inhibition counterscreen; max response, %; 300,000 tested, 12% active; in the data active = max response mostly above about 13%, no sharp cut-off; inactive = mostly below about 14%; note: read at 38.3 µM for the half of the compounds with a filed dose; 0% is about no effect
Pf growth 96h – P. falciparum growth inhibition at 96 hours; Potency, µM (highest dose often 28.7 µM), inactives show at the top dose activity change, negative = inhibition, actives largely listed as inhibitors; 320,000 tested, 6.9% active; AID 504834; P. falciparum luciferase reporter growth, 96 h; note: potency is the fitted concentration of half-maximal effect; % is set by controls: 0 for no effect and ±100 for the full control effect
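P. falciparum expressing integrated firefly luciferase, in erythrocytes at 2% hematocrit, 0.05% parasitemia, incubated with compounds 96 h at 37 C, 5% CO2. Growth inhibition read as loss of luminescence; two-generation exposure targets delayed-death apicoplast inhibitors.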
Pf growth 48h – P. falciparum growth inhibition at 48 hours (one generation); P. falciparum luciferase growth in erythrocytes, 48 h; Potency, µM (top dose mostly 28.7 µM), inactives show at the highest dose activity change, negative = inhibition, usual class: inhibitors; 310,000 tested, 5.9% active; AID 504832; note: potency is the fitted concentration of half-maximal effect; % is set by controls: 0 for no effect and ±100 for the full control effect
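In quantitative HTS format, infected erythrocytes bearing luciferase-reporter parasites were treated for a single generation at 37 C. Luminescence after adding detection reagent served as the growth measure.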
Shiga toxin inh – Shiga toxin inhibition; Vero cells, Shiga toxin protein synthesis inhibition reporter; inhibition, % at 38.7 µM; 290,000 tested, 9.2% active; in the data active = inhibition mostly above about 28%, no sharp cut-off; inactive = mostly below about 43%; note: 0% is about no effect
NS1 inh – influenza NS1 inhibition. 270,000 tested, 0.4% active. AID 2326. Potency, µM (highest dose often 46.1 µM), for inactives: at the top dose activity, positive = more growth; calls by dose curve; note: potency is the fitted concentration of half-maximal effect; actives are rising curves; nearly all actives have a fitted effect of over 50% in size
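In this qHTS, NS1 from influenza A is expressed in budding yeast, where it slows growth. Cells are switched from glucose to 2% galactose medium (pH 6.0, -URA), treated with compound, and growth recovery is read at OD600.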
Active calls of the source: *; ? = inconclusive; . = no result given; [ ] = another dose, or the depositor's remark. Unless noted, calls come from the whole dose curve; as a rule, active = well fitted curve in the direction sought with a large enough effect; inconclusive = small, poorly fitted or top-dose-only effect, or another doubt; inactive = no such curve, though single readings can be large; an effect the other way counts as inactive or inconclusive.

SMILES	Sm TGR block	Cycloheximide cs	Pf growth 96h	Pf growth 48h	Shiga toxin inh	NS1 inh
Cc1nc(SCc2ccccc2)nc2c1CCC2	.	58*	70%	88%	85*	-22%
Cc1cc(C)cc(Oc2nc3c(c(=O)n(C)c(=O)n3C)n2Cc2ccc(F)cc2)c1	-7%	.	.	.	.	.
O=C(Nc1ccc2nsnc2c1)c1cccs1	-2%	30*	13%	45%	20	-2%
Cc1oc(-c2ccccc2F)nc1CS(=O)CC(=O)NCc1ccc2c(c1)OCO2 (stereo unspecified)	-5%	7	-2%	.	8	?
O=C(/C=C/c1cccs1)NNC(=O)c1ccccc1	6%	.	128%	99%	.	.
CCOc1ccc(NC(=O)Cn2c(=O)nc(-c3ccccc3)c3ccccc32)cc1	0%	.	.	.	.	.
COCCCN1C(=O)/C(=C/c2ccc(CNS(=O)(=O)c3ccccc3)o2)C(C(=O)OC)=C1C	11µM*	-3	25%[1.15 µM]	?	5	4%
Cc1ccc(S(=O)(=O)N2CCOC2CNC(=O)C(=O)NCc2ccc3c(c2)OCO3)cc1 (stereo unspecified)	4%	-3	-3%	?	-5	14%
Cc1ccccc1C(=O)Nc1nnc2n1CCS2	-1%	.	.	.	.	.
CC(Oc1ccc(Cl)cc1Cl)C(=O)NC(=S)N1CCc2ccccc21 (stereo unspecified)	2%	4	48%	25%	12	-2%
CCCCn1c(/C=C/c2ccco2)nc2ccccc21	10µM*	5	?	39%	-3	19%
CCc1cc(=O)oc2cc(C)c(CN3CCCC(C)C3)c(O)c12 (stereo unspecified)	?	1	?	2.1µM*	-12	6%
COc1cccc2c1cc1c(=O)n(CC(=O)O)nc(C)n12	0%	.	.	.	.	.
CCOC(=O)CNC(=O)c1cccnc1Oc1ccc(Cl)cc1	29%	-4	-11%	34%	-3	2%
O=C(O)C1CC=CCC1C(=O)NNS(=O)(=O)c1ccccc1 (stereo unspecified)	0%	-9	?	-8%	-5	0%
COc1ccc2c(c1)C1=NN(/C(C)=C/C(C)=O)C(c3ccc(F)cc3)C1CC2 (stereo unspecified)	?	31*	34%	0%	94*	-8%
O=C(N/N=C/C(Br)=C/c1ccccc1)C1CC1	?	25*	9.3µM*	?	56*	-6%
CCc1ccc(NC(=O)C(C)OC(=O)c2ccc(-n3cnnn3)cc2)cc1 (stereo unspecified)	3%	.	19%	0%	.	.
CN1CCc2c(sc3c2C(=O)NC(c2cccs2)N3)C1 (stereo unspecified)	-21%	34*	36%	66%	35*	-57%
COc1ccc2c(CC(=O)NCc3cccs3)coc2c1	.	16	?	0%	35	-7%
CCc1ccc2c(c1)C(c1cccs1)=NNC(c1cccnc1)=N2	-30%	0	?	?	-40	9%
COc1cccc(CNc2ccc3c(c2)ncn3C)c1OC	3%	19*	-10%	?	23	8%
COc1ccc(Cl)cc1NC(=O)c1cc(-c2ccc(C)cc2O)n[nH]1	0%	-1	-14%	?	-2	-1%
O=S(=O)([O-])C(c1ccccc1)[n+]1ccccc1 (stereo unspecified)	-30%	.	66%	5%	.	.
COc1ccc(-c2ccc(CCC(=O)O)n2CC(=O)Nc2cccc(C(F)(F)F)c2)cc1	-32%	.	.	.	.	.
SMILES	Sm TGR block	Cycloheximide cs	Pf growth 96h	Pf growth 48h	Shiga toxin inh	NS1 inh
O=C(N/N=C/CCc1ccccc1)c1ccccc1	14%	37*	-26%	18%	53*	11%
Cc1ccc(S(=O)(=O)N(C)C)cc1NC(=O)c1ccncc1	3%	-3	-15%[5.75 µM]	4%[5.75 µM]	1	.
CC1CCN(C(=O)C(=O)c2cn(CC(=O)N3CCCCCC3)c3ccccc23)CC1	-18%	-1	?	?	-13	12%
COc1ccc(C(=O)OCc2csc(C)n2)c(O)c1	18%	42*	131%	162%	61*	-2%
O=C(/C=C/c1ccccc1)n1cnnc1SC/C=C/c1ccccc1	?	10	27%	41%	3	1%
Cc1cnc(C(=O)Nc2cccc3cccnc23)cn1	6%	-3	4%	0.37µM*	-17	-10%

Source: PubChem (National Center for Advancing Translational Sciences (NCATS))
